Tests used:
Assay in all cases: PBM binding z-score (relative to random genomic background probes); higher = stronger binding; sequences stand for … in GC…GCGATTGACAGCGTAGAATGAAGG
[1] = test system: RARb homodimer (NR concentration 270 nM)
Procedure, shortened: (§1)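 Custom Agilent 4×180K protein-binding microarrays carried double-stranded probes, each with a 34-nt variable region. These regions held direct-repeat seeds, single-nucleotide variants, half-site ablations and random human genomic background sequences. Ligand-free nuclear receptor dimers were incubated on the arrays for 1 h, antibodies against each partner (one per run) detected binding, and scanned fluorescence was regression-normalized. Binding z-scores take the random background probes as reference.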

[2] = test system: RARg:RXRa (NR concentration 270 nM, RXRa partner concentration 90 nM)
Procedure, shortened: as §1

[3] = test system: RARg homodimer (NR concentration 270 nM)
Procedure, shortened: as §1

[4] = test system: RXRa DBDmut IVT, anti-RXR (DBD mutation: RXRa K156A/R161A, NR concentration 90 nM)
Procedure, shortened: as §1

[5] = test system: RXRa homodimer (NR concentration 180 nM)
Procedure, shortened: as §1

[6] = test system: THRa:RXRa (NR concentration 90 nM, RXRa partner concentration 90 nM)
Procedure, shortened: as §1

[7] = test system: THRa homodimer (NR concentration 90 nM)
Procedure, shortened: as §1

[8] = test system: VDR homodimer (NR concentration 270 nM)
Procedure, shortened: as §1

Sequence | PBM binding z-score [1] | PBM binding z-score [2] | PBM binding z-score [3] | PBM binding z-score [4] | PBM binding z-score [5] | PBM binding z-score [6] | PBM binding z-score [7] | PBM binding z-score [8]
TGTCAAAGTTCACAGGTAACGTAAGTATCCACAC | 4.22 | 5.7 | 5.98 | 3.69 | 5.48 | 2.53 | -0.165 | 3.53
ACTAGATGGTCAGCTGAGGTCACACACAATTCGG | 4.52 | 4.38 | 4.75 | 1.45 | 4.78 | 5.09 | 5.1 | 3.61
TCTCGCAGGACACGAAGGTCAGAGCTTTCCAGAG | 3.18 | 2.44 | 2.34 | 0.886 | 1.96 | 2.4 | 0.377 | 0.357
AGAATGAGGTTACCAAAGATCAGGGTAACGCTTG | 1.37 | 2.15 | 1.95 | 1.3 | 3.07 | 3.1 | 1.43 | 0.478
AGTCAAAGTTCATTAGGTAACGTAAGATTCAGCT | 3.87 | 5.26 | 5.92 | 4.97 | 4.52 | 2.59 | 0.801 | 5.43
CCTACTGGGACATTCAGAGGTCATTGATCATATG | 4.09 | 3.72 | 3.06 | 1.77 | 4.05 | 3.38 | 1.9 | 4.08
GCTTCTAGATCAAGGTTAAGAAAGACTAAGCTAA | 0.106 | 0.25 | 0.347 | 0.0774 | 0.547 | 1.16 | -0.453 | -0.36
ACTAGCAGGCCAAGGATCACTCAAGATTAGTCCG | -0.025 | 0.215 | 0.422 | -0.378 | 0.137 | -0.0655 | -0.556 | -0.55
CTACCAGGGTGAACAAGGTCGTTGATTACTATTC | 1.69 | 1.59 | 0.976 | 0.927 | 1.85 | 3.28 | 1.27 | 2.42
TTACCAAGGTGAGCTGAGGTAGTTGATCCAACTC | 0.264 | -0.0541 | 0.00581 | -0.913 | -0.0499 | 3.02 | 0.0435 | -0.88
CCTACCGGGCCAAAAAGGTCATTGATGCCGATAA | 4.59 | 4.5 | 3.96 | 0.185 | 4.6 | 3.29 | 1.04 | 3.13
GCGACTGGGGCATCAGCTGGTTACCATAACTTAA | 0.0831 | 0.0774 | 0.0488 | -0.446 | -0.273 | -0.306 | -0.655 | -0.58
CCGACAGGGGCAGAAAGGTTACCATACCATCCGG | 2.48 | 1.84 | 1.71 | -0.361 | 1.99 | 1.14 | -0.126 | 0.344
AATACAGGGTCATCGTAGGCCAAAGTACGCACAG | 3.71 | 5.86 | 5.3 | 3.63 | 6.87 | 4.53 | 1.34 | 3.98
CCTAGTTGGTCAAGGTCAGACACGCTATAGGTAC | 3.62 | 3.19 | 3.82 | 1.56 | 2.73 | 3.34 | 2.57 | 2.29
GCTCGGAGGACAAGGTCAGTGCTTTGTCCGTAGA | 3.23 | 2.82 | 3.65 | 0.477 | 1.29 | 2.77 | 1.49 | 0.406
CATACAGGGTCAGCTAAGCCAGAGTAGGGACGGC | 2.87 | 4.23 | 4.37 | 1.77 | 4.2 | 3 | 0.863 | 1.04
AGAATGAGGTTATACGTAGATTAGGGAAGAAAGT | 0.89 | 1.67 | 1.05 | 1.49 | 2.3 | 2.27 | 0.694 | 1.09
CGTCCAAGGTCATAGGAAGTCAGTGAAGACAGAT | 3.7 | 5.5 | 5.7 | 3.77 | 5.28 | 3.81 | 2.31 | 2.43

Sequence | PBM binding z-score [1] | PBM binding z-score [2] | PBM binding z-score [3] | PBM binding z-score [4] | PBM binding z-score [5] | PBM binding z-score [6] | PBM binding z-score [7] | PBM binding z-score [8]
CCGACTGGGGCAAGGTTTCCATAACGCACAGCCA | 0.28 | 0.112 | 0.326 | -0.561 | -0.0639 | -0.0993 | -0.3 | -0.47
CAGACTAGGTCAGGGCCAGTATAGGAGGAACGTT | 2.28 | 2.67 | 3.34 | -0.345 | 1.3 | 1.65 | 0.0626 | -0.295
TCAGACACGTGAAGGTAACTCAGGTACGCAGTCG | 0.104 | 0.176 | 0.219 | 1.06 | 0.661 | 1.21 | -0.125 | 0.218
ACTCGGAGGACAATGGTCAGAGCTACGCCAGTGA | 0.454 | 0.217 | 0.925 | 0.216 | -0.0471 | 0.235 | -0.526 | -0.36
CCTTACGGGCCACTGACAGGTTATAGCATTTGGA | 0.8 | 0.731 | 0.737 | -0.085 | 0.326 | 0.0187 | -0.159 | -0.034
CTCGAAAGGTCGGTTGAGCTGAGTATACGGATAA | 1.27 | 2.09 | 2.29 | 0.709 | 1.74 | 0.825 | -0.574 | -0.476
TGAGTGAGGTTATAAGATCAGGGAACGTTGCAAA | 0.44 | 1.43 | 1.12 | 0.109 | 1.88 | 1.59 | 0.117 | 0.655
CCTACTGGGCCAAATAGGTCATTGATGCCGATAA | 2.48 | 2.17 | 2.25 | -0.057 | 2.2 | 1.67 | -0.13 | 0.916
CCTTACGGGTCACGAGGTTACAGCACGACGAGCG | 4.03 | 6.15 | 5.42 | 1.87 | 7.09 | 4.16 | 1.69 | 1.89
TGAATGAGGTTAAAGATCATGGAACGTGGCGTCG | 0.734 | 2.46 | 1.32 | 0.839 | 4.34 | 2.79 | 0.35 | 0.314
TCGAGTAGGTTACTAATGGGGCATTCAGCTTTCT | 0.14 | 0.367 | 0.0579 | 0.272 | 0.291 | -0.11 | -0.967 | -0.245
CGAACTAGGTCATTGACAGGACAGTGCATAGTAA | 2.87 | 4.65 | 4.3 | 2.22 | 2.43 | 2.85 | 0.816 | 1.86
CCGTGTAGGTTATGGGGCATTCAGGCAACGGTGA | 1.3 | 0.81 | 0.846 | -0.509 | 0.777 | 0.703 | 0.635 | 0.353
CCTCGGAGGACAGAAGGTCAGAGGTGTCCGCTTT | 3.67 | 3.28 | 2.68 | 0.0335 | 1.71 | 2.19 | -0.0182 | 0.148
GCTCGGAGGAGAAGGTCAGAGCTTTGTCCGTAGA | 2.4 | 2.15 | 2.28 | -0.281 | 2.08 | 1.15 | -0.793 | -0.592
TCTTGTCGATCAGCAGGTTAAGAAAGCTGGCCAA | 0.242 | -0.108 | -0.509 | 0.615 | 0.217 | 0.316 | -0.476 | -0.421
TCTTGTAGATCAAGCAGGTTACGAAAGCCTGAGT | 0.377 | 0.206 | -0.118 | 0.652 | 0.618 | 0.537 | -0.421 | -0.206
ATCTCTAGGTAAAAGTTCAGGGAATCCCGAGGAT | 2.58 | 2.3 | 2.18 | 0.858 | 2.15 | 1.54 | 0.461 | 1.7
CGAACTAGGTCATTGAGAGGACAGTGAATAGTAA | 3.22 | 5.93 | 4.96 | 2.07 | 3.22 | 3.42 | 1.08 | 1.56

Sequence | PBM binding z-score [1] | PBM binding z-score [2] | PBM binding z-score [3] | PBM binding z-score [4] | PBM binding z-score [5] | PBM binding z-score [6] | PBM binding z-score [7] | PBM binding z-score [8]
GCTAGTTCGTCAGTAAAAGGTCACACACCGGTCG | 5 | 5.12 | 4.64 | 2.51 | 5.36 | 3.72 | 1.98 | 2.88
TGAATGAGGTTATAATATCAGGGAACGTTGCAAA | 0.41 | 1.56 | 1.12 | 0.98 | 2.04 | 1.92 | 0.355 | 0.545
ATCTCTAGGTAAGATTCAGTTCAGTGAAGAACGC | 0.59 | 0.513 | 0.134 | 0.381 | 0.0885 | 0.976 | 0.542 | 1.31
GCAGACCGGTGAAACGCAGGTAACTCAGGGTGGC | -0.498 | -0.367 | -0.32 | -1.11 | -0.345 | 0.683 | -0.854 | -0.771
GCATCTAGGTAATACAAGGTGAAAGTCCGATTGT | 0.893 | 0.422 | 0.244 | -0.0985 | 0.576 | 3.63 | 1.22 | -0.188
CCAACTGGGCCATTCAGAGGTCATTGATCATATG | 3.76 | 4.28 | 2.94 | 1.22 | 3.98 | 3.12 | 1.3 | 3.31
CTACCAAGTTGAACAAGGTCGTTGATTACTATTC | 1.75 | 0.927 | 0.929 | 2.12 | 1.15 | 2.77 | 1.57 | 3.58
CGAACTAGGTCATTGACAGGACCGTGAATAGTAA | 2.09 | 3.59 | 3.95 | 2.37 | 2.17 | 2.32 | 0.476 | 1.15
CGTCCAAGGTCCAGGTCAGTGAAAGAGACTCGAA | 2.38 | 1.4 | 1.92 | 0.467 | 0.732 | 2.22 | 1.67 | 0.482
GCTGCTAGGTCATCTGATGGTCAGCTAAAGCTCG | 3.52 | 5.15 | 4.96 | 2 | 2.79 | 2.97 | 0.735 | 0.443
TCTCGGAGGACACGAAAGCTCAGAGCTCGACATC | 0.352 | 0.462 | 1.19 | 0.558 | -0.227 | 1.23 | 0.151 | -0.801
AGAATGAGGTTCAGATCAGGGAAACAGAATACAT | 0.405 | 0.907 | 0.758 | 1.63 | 1.02 | 2.61 | -0.043 | 1.03
TCTGCTAGGTCAACGATGGTCACCTAATCTGCTA | 3.63 | 4.17 | 4.77 | 1.06 | 2.69 | 3.58 | 1.37 | 0.156
ACAGACAGGTGAGTGAATGTAACTCAGCTGGACG | -0.316 | 0.386 | 0.453 | -0.311 | 0.676 | 0.0176 | -0.644 | -0.199
TCTTGCAGATCAGCAGGTTAAGAAAGCTGGCCAA | -0.126 | -0.0186 | -0.618 | -0.0927 | 0.33 | 0.0241 | -0.879 | -0.987
TCTATTAGTTGAAGGGCAACCGGCGAGTCCGTTT | 1.33 | 0.436 | 0.37 | 1.69 | 0.567 | 0.217 | 0.172 | 0.963
ACATACAGGTGAGTGAAGGTAACTCAGCTGGACG | 0.773 | 1.2 | 0.903 | 0.0119 | 0.795 | 2.21 | -0.215 | 0.00472
CCTAGCAGTCCAGGGTCACTCAAGCATTTCGCTT | 2.5 | 2.77 | 2.03 | 1.07 | 3.27 | 2.95 | 1.64 | 1.7
TCATATAGGTAAAAGTGAAAGTCGAACGATATGA | -0.485 | 0.288 | 0.384 | 0.791 | 0.523 | -0.171 | -0.456 | -0.103

Reference: the supplement of paper PMC6555819
